Laboratory results as given in PubChem BioAssay (NCATS).
“And” between values parts separate entries of the source, which are not always exact repeats. Identical values can stand only once. Inconclusive results are not listed. Entries that show only a call come without a potency. Values without a mark were called inactive. The source made the active and inactive calls. Calls follow the shape of the dose curve; as a rule, active = well fitted curve in the direction sought with a large enough effect; inconclusive = small, poorly fitted or top-dose-only effect, or another doubt; inactive = no such curve, though single readings can be large; an effect the other way counts as inactive or inconclusive.

Key:
[1] = Quantitative highthroughput screen to assess conditional lethalithy of NOMO1 cells grown in RPMI1640 with untreated serum (RPMI+s) (AID 1963876); conditions: NOMO1 AML cells in RPMI+serum, CellTiter-Glo viability, 48 h; series mostly up to 45.8 µM; also: nearly all actives have a fitted effect of over 35% in size
How it was run: (§1)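 Each medium arm—HPLM with 10% dialyzed FBS, or RPMI1640 with 5 mM glucose and 10% untreated or dialyzed FBS—was screened against an 11-point, 3-fold compound titration for 48 h at 37 °C, with CellTiter-Glo luminescence as endpoint.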

[2] = Quantitative highthroughput screen to assess conditional lethalithy of NOMO1 cells grown in RPMI1640 with dialyzed fetal bovine serum (RPMI+ds) (AID 1963877); conditions: NOMO1 in RPMI+dialyzed FBS viability, ATP luminescence, 48 h; series mostly up to 45.8 µM; also: nearly all actives have a fitted effect of over 30% in size
How it was run: as §1

[3] = Quantitative highthroughput screen to assess conditional lethalithy of NOMO1 cells grown in Human Plasma-Like Medium with dialyzed fetal bovine serum (HPLM+ds) (AID 1963878); conditions: NOMO1 AML cells in HPLM+ds, CellTiter-Glo viability, 48 h; series mostly up to 45.8 µM; also: nearly all actives have a fitted effect of over 35% in size
How it was run: as §1

[4] = Quantitative highthroughput screen to assess conditional lethalithy of P12 Ichikawa cells grown in Human Plasma-Like Medium with dialyzed fetal bovine serum (HPLM+ds) (AID 1963879); conditions: ATP luminescence, 48 h; Potency: viability; series mostly up to 45.8 µM; also: nearly all actives have a fitted effect of over 35% in size
How it was run: as §1

[5] = Quantitative highthroughput screen to assess conditional lethalithy of P12 Ichikawa cells grown in RPMI1640 with dialyzed fetal bovine serum (RPMI+ds) (AID 1963880); conditions: ATP luminescence, 48 h; Potency: P12-Ichikawa viability; series mostly up to 45.8 µM; also: nearly all actives have a fitted effect of over 35% in size
How it was run: as §1

[6] = Quantitative highthroughput screen to assess conditional lethalithy of P12 Ichikawa cells grown in RPMI1640 with untreated serum (RPMI+s) (AID 1963881); conditions: ATP luminescence, 48 h; Potency: viability; series mostly up to 45.8 µM; also: nearly all actives have a fitted effect of over 35% in size
How it was run: as §1

[7] = Quantitative highthroughput screen to assess conditional lethalithy of SEM cells grown in Human Plasma-Like Medium with dialyzed fetal bovine serum (HPLM+ds) (AID 1963882); conditions: SEM B-ALL cells in HPLM+ds, CellTiter-Glo viability, 48 h; series mostly up to 45.8 µM; also: nearly all actives have a fitted effect of over 35% in size
How it was run: as §1

[8] = Quantitative highthroughput screen to assess conditional lethalithy of SEM cells grown in RPMI1640 with unreated serum (RPMI+s) (AID 1963883); conditions: SEM B-ALL cells, CellTiter-Glo viability, 48 h; series mostly up to 45.8 µM; also: nearly all actives have a fitted effect of over 35% in size
How it was run: as §1

[9] = Quantitative highthroughput screen to assess conditional lethalithy of SEM cells grown in RPMI1640 with dialyzed fetal bovine serum (RPMI+ds) (AID 1963884); conditions: SEM B-ALL cells, RPMI+dialyzed FBS, CellTiter-Glo viability, 48 h; series mostly up to 45.8 µM; also: nearly all actives have a fitted effect of over 35% in size
How it was run: as §1

[10] = Cellular viability qHTS for adrenocortical cancer (ACC) cell line SW-13 (AID 1963989); conditions: SW-13 ACC cells viability, CellTiter-Glo, 48 h; activity (max response): stronger effect = lower value; also: nearly all actives have a fitted effect of over 65% in size;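 as to activity (max response): cells grown in serum-free medium with ITS supplement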
How it was run: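 Here, serum-free SW-13 cultures were dosed up to 46 uM. Following 48 h, ATP-dependent luminescence (CellTiter-Glo) reported viable cells, and logistic modeling produced IC50 values.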

[11] = Cellular viability qHTS for adrenocortical cancer (ACC) cell line NCI-H295R (AID 1963990); conditions: CellTiter-Glo ATP luminescence, 48 h; series mostly up to 46.1 µM; also: nearly all actives have a fitted effect of over 60% in size
How it was run: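 Viability of NCI-H295R after 48 h of treatment (final up to 46 uM) measured through cellular ATP luminescence.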
Potency is read from the fitted curve at half-maximal effect.

Structure (SMILES) | Potency [1] | Potency [2] | Potency [3] | Potency [4] | Potency [5] | Potency [6] | Potency [7] | Potency [8] | Potency [9] | activity (max response) [10] | Potency [11] | Potency [10]
C=CC[N+]1([C@H]2C[C@H]3[C@@H]4CC[C@H]5C[C@H](O)[C@@H](N6CCOCC6)C[C@]5(C)[C@@H]4CC[C@]3(C)[C@H]2OC(C)=O)CCCC1 | inactive | inactive | inactive | inactive | inactive | inactive | inactive | inactive | inactive |  |  | 
C[C@@]12C(=O)OC(=O)[C@@]1(C)C1CCC2O1 | 8.33 µM (active) | 7.43 µM (active) | 6.62 µM (active) | 8.33 µM (active) | 9.35 µM (active) | 9.35 µM (active) | 8.33 µM (active) | 6.62 µM (active) | 5.26 µM (active) |  |  | 
OCCn1cc(-c2ccc3c(c2)CCC3=NO)c(-c2ccncc2)n1 | inactive | inactive | inactive | inactive | inactive | inactive | inactive | inactive | inactive |  |  | 
COc1cc(C=CC(=O)CC(=O)C=Cc2ccc(O)c(OC)c2)ccc1O | 38.2 µM (active) | 42.9 µM (active) | 24.1 µM (active) | 21.5 µM (active) | 34 µM (active) | 34 µM (active) | 19.1 µM (active) | 17.1 µM (active) | 21.5 µM (active) |  |  | 
CC(C=CC=C(C)C=CC1=C(C)CCCC1(C)C)=CC=CC=C(C)C=CC=C(C)C=CC1=C(C)CCCC1(C)C | inactive | inactive | inactive | inactive | inactive | inactive | inactive | inactive | inactive |  |  | 
CCC(CC)[C@H](NC(C)=O)[C@@H]1[C@H](O)[C@@H](C(=O)O)C[C@@H]1N=C(N)N | inactive | inactive | inactive | inactive | inactive | inactive | inactive | inactive | inactive |  |  | 
C=C1C(=O)O[C@H]2[C@@H]1CCC(C)=CCC[C@@]1(C)O[C@@H]21 | 4.69 µM (active) | 5.9 µM (active) | 2.35 µM (active) | 2.35 µM (active) | 2.35 µM (active) | 2.64 µM (active) | 1.32 µM (active) | 0.833 µM (active) | 1.48 µM (active) |  |  | 
CC(C)(C)[N+]([O-])=Cc1ccc(S(=O)(=O)O)cc1S(=O)(=O)O | inactive | inactive | inactive | inactive | inactive | inactive | inactive | inactive | inactive |  |  | 
O=c1ccn([C@@H]2O[C@H](CO)[C@H](O)[C@H]2O)c(=O)[nH]1 | inactive | inactive | inactive | inactive | inactive | inactive | inactive | inactive | inactive |  |  | 
Cc1cc(O)c2c(c1)C(=O)c1cc(O)cc(O)c1C2=O | inactive | inactive | inactive | inactive | inactive | inactive | inactive | inactive | inactive | -8.42% | inactive | 
O=C(Nc1c(Cl)cncc1Cl)c1ccc(OC(F)F)c(OCC2CC2)c1 | inactive | inactive | inactive | inactive | inactive | inactive | inactive | inactive | inactive | 5.46% | inactive | 
Clc1cccc(-n2nnnc2NCc2ccccc2Oc2ccccn2)c1Cl | inactive | inactive | inactive | inactive | inactive | inactive | inactive | inactive | inactive |  | inactive | 
CCOC(=O)C1=C(C)NC(=S)NC1c1cccc(O)c1 (stereo not given) | 0.148 µM (active) | 0.264 µM (active) | 0.235 µM (active) | 0.187 µM (active) | 0.296 µM (active) | 0.148 µM (active) | 0.0743 µM (active) | 0.132 µM (active) | 0.166 µM (active) |  | inactive | 
O=C(O)[C@@H](c1ccc(OCc2ccc3ccccc3n2)cc1)C1CCCC1 | inactive | inactive | inactive | inactive | inactive | inactive | inactive | inactive |  | -1.81% | inactive | 
Oc1ccc(C2CNCCc3c2cc(O)c(O)c3Cl)cc1 (stereo not given) | inactive | inactive | inactive | inactive | inactive | inactive | inactive | inactive | inactive | 2.44% and 14.8% |  | 
CCOC(=O)[C@H](CCc1ccccc1)N[C@@H](C)C(=O)N1CCCC1C(=O)O (stereo not given in full) | inactive | inactive | inactive | inactive | inactive | inactive | inactive |  | inactive |  |  | 
Cn1cc(-c2ccc3nnc(Sc4ccc5ncccc5c4)n3n2)cn1 | inactive | inactive | inactive | inactive | inactive | inactive | inactive | inactive | inactive | -4.92% | inactive | 
O=c1ccn([C@@H]2O[C@H](CO)[C@H](O)[C@@H]2F)c(=O)[nH]1 | inactive | inactive | inactive | inactive | inactive | inactive | inactive | inactive | inactive | -7.29% |  | 
O=c1c(O)c(-c2cc(O)c(O)c(O)c2)oc2cc(O)cc(O)c12 | inactive | inactive | inactive | inactive | inactive | inactive | inactive | inactive | inactive | -0.163% |  | 
CC(C)c1ccc(Cn2ccc3c4c(N)nc(NC5CC5)nc4ccc32)cc1 | 10.5 µM (active) | 5.9 µM (active) | 1.05 µM (active) | 3.72 µM (active) | 2.64 µM (active) | 4.69 µM (active) | 1.66 µM (active) | 3.72 µM (active) | 3.72 µM (active) |  | 1.12 µM (active) | 398 nM (active)
COc1ccc(CC2=NN3C([C@@H](CCc4ccccc4)[C@@H](C)O)=NC(C)C3C(=O)N2)cc1OC (stereo not given in full) | inactive | inactive | inactive | inactive | inactive | inactive | inactive | inactive | inactive | 3.98% | inactive | 
O=C(C=CC=Cc1ccc2c(c1)OCO2)N1CCCCC1 | inactive | inactive | inactive | inactive | inactive | inactive | inactive |  | inactive |  |  | 
CC1(O)CC(c2nc(-c3ccc4ccc(-c5ccccc5)nc4c3)c3c(N)nccn23)C1 (stereo not given) | 3.72 µM (active) | 3.72 µM (active) | 2.35 µM (active) | 7.43 µM (active) | 5.9 µM (active) | 4.69 µM (active) | 2.35 µM (active) | 1.18 µM (active) | 2.35 µM (active) | -21% |  | 
COc1ccc2c(c1)CC[C@H]1[C@@H]2CC[C@]2(C)[C@@H](NCCCCCCN3C(=O)C=CC3=O)CC[C@H]12 | inactive | inactive | inactive | inactive | inactive | inactive | inactive |  | inactive |  |  | 
